Test results taken from PubChem BioAssay (NCATS).
Inconclusive results are not listed. The source made the active and inactive calls. Unless noted, calls come from the whole dose curve; as a rule, active = well fitted curve in either direction with a large enough effect (not every such curve was filed as active); inconclusive = small, poorly fitted or top-dose-only effect, or another doubt; inactive = flat fitted curve, though single readings scatter.

How the values were obtained:
[1] = molecular target: Lysosomal acid glucosylceramidase (Homo sapiens) (UniProt P04062); assay: Glucocerebrosidase-p2 (AID 348; in the data active = potency below about 10 µM; note: potency is the fitted concentration of half-maximal effect); conditions: purified GBA, blue fluorogenic substrate, 40 min
In short: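 Normal human glucocerebrosidase (0.2 nM) with blue fluorogenic substrate (80 uM final) in citrate/phosphate pH 5.9 with 10mM sodium taurocholate, 0.01% tween-20; 40 min RT, NaOH/glycine stop; fluorescence Ex 365/Em 440; AC50 from a titration from 0.6 nM upwards.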

[2] = AP1 Signaling Pathway (AID 357); conditions: ME-180 (cervical carcinoma) AP-1-bla reporter, EGF-induced, beta-lactamase ratio, 5 h; at 7.69 µM (top of the series) unless noted;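 note: ME-180 reporter cells stimulated with EGF at its EC50 level; % is set by controls: 0 for no effect and ±100 for the full control effect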
In short: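 A ratiometric CCF4 readout (405 nm excitation; 460 and 530 nm emission) quantified AP-1-driven beta-lactamase in ME-180 cells after 5 h with compound and EC50 EGF; AC50 values were derived for activators and inhibitors.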

[3] = molecular target: Cytochrome P450 1A2 (Homo sapiens) (UniProt P05177); assay: p450-cyp1a2 (AID 410; calls by dose curve;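 note: -100% = full effect of reference inhibitor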); conditions: recombinant CYP1A2, luciferin-ME demethylation, luminescence; series mostly up to 11.4 µM
In short: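 Read-out is luminescence from luciferin produced by CYP1A2 demethylation of Luciferin-ME (100uM, at Km). Detection reagent stopped the 60 min NADPH-dependent reaction; signals were normalized to 57 uM furafylline.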

[4] = NFAT Signaling Pathway (AID 444); conditions: Jurkat NFAT-bla M1, carbachol, beta-lactamase ratio, 5 h; at 7.69 µM (top of the series) unless noted;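 note: carbachol stimulus at about its EC50 of 1 µM final; % is set by controls: 0 for no effect and ±100 for the full control effect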
In short: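 Read-out: CCF4 FRET ratio (460 nm/530 nm) after 1 h RT dye loading, used for %activity and AC50 from titration series. Cells: Jurkat NFAT-β-lactamase/M1 line, treated with compound plus 1 uM carbachol for 5 h, 37 °C.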

[5] = molecular target: Glucocorticoid receptor (Homo sapiens) (UniProt P04150); assay: GR-GFP Redistribution (AID 450;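 active = compounds whose dose series gives a full or clear partial fitted curve of increased nuclear translocation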; note: potency is the fitted concentration of half-maximal effect); conditions: U2OS GR-GFP nuclear translocation, laser cytometry, 2 h
[6] = molecular target: Glucocorticoid receptor (Homo sapiens) (UniProt P04150); assay: GR-EFC Redistribution (AID 451; calls by dose curve; note: potency is the fitted concentration of half-maximal effect); conditions: CHO-K1 GR-EFC translocation, beta-gal luminescence, 2 h
In short: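 Translocation of GR-ED fusion to nuclear EA restores b-gal, read by luminescence after 1 h room-temperature detection. Engineered CHO-K1 biosensor cells, 1,000/well, exposed 2 h at 37 C to titrations up to 46 uM final.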

[7] = molecular target: Mitogen-activated protein kinase 10 (Mus musculus) (UniProt Q61831); assay: JNK3 AlphaScreen Assay (AID 530); conditions: JNK3 lysate, c-Jun phosphorylation; series mostly up to 11.4 µM;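 note: kinase came from lysate of stimulated human HepG2 cells; signal reports phosphorylation of biotinylated GST-cJun 1-79 at Ser73 with 10 µM ATP; % is set by controls: 0 for no effect and ±100 for the full control effect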
In short: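 Kinase buffer: 20 mM Tris-HCl pH 7.6, 10 mM MgCl2, 1 mM DTT, 0.1 mM Na3VO4, 0.01% Tween-20; ATP 10 uM. Substrate biotin-GST-cJun(1-79), enzyme from activated HepG2 lysates. Detection by Ser73 phospho-antibody AlphaScreen.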

[8] = molecular target: 3',5'-cyclic-AMP phosphodiesterase 4B (Homo sapiens) (UniProt Q07343); assay: qHTS Assay for Inhibitors of PDE-IV (AID 607; active = well fitted activation curve with a large enough effect in the main read-out, with a control signal flat, not every such curve was filed as active; note: % of control where 0% means no effect); conditions: HEK293 ACTOne CNG channel cells, membrane potential fluorescence; series mostly up to 22.9 µM
In short: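 ACTOne HEK293 cells carry a modified cAMP-gated CNG channel and express endogenous PDE4; plated 1000 cells/well, compounds up to 22.9 uM final. Membrane-potential dye fluorescence (ex 535/em 590) was read; parental cells received 10 uM forskolin + 100 uM RO 20-1724.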

[9] = molecular target: Cytochrome P450 2C19 (Homo sapiens) (UniProt P33261); assay: qHTS Assay for Inhibitors and Substrates of Cytochrome P450 2C19 (AID 899; active = well fitted inhibition curve with a large enough effect; note: % is set by controls: 0 for no effect and ±100 for the full control effect; nearly all actives have a fitted effect of over 60% in size); conditions: recombinant CYP2C19, luciferin-H EGE luminescence; series mostly up to 11.4 µM
In short: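 Reactions contain 5nM enzyme, 10uM Luciferin-H EGE (KM) and 50mM KPO4; compound preincubates 10 min at 37C, NADPH regeneration starts turnover for 60 min. Luminescence after detection reagent gives activity.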

Glucocorticoid receptor (Homo sapiens), sequence (P04150 whole entry, looked up, the tested form may be a part): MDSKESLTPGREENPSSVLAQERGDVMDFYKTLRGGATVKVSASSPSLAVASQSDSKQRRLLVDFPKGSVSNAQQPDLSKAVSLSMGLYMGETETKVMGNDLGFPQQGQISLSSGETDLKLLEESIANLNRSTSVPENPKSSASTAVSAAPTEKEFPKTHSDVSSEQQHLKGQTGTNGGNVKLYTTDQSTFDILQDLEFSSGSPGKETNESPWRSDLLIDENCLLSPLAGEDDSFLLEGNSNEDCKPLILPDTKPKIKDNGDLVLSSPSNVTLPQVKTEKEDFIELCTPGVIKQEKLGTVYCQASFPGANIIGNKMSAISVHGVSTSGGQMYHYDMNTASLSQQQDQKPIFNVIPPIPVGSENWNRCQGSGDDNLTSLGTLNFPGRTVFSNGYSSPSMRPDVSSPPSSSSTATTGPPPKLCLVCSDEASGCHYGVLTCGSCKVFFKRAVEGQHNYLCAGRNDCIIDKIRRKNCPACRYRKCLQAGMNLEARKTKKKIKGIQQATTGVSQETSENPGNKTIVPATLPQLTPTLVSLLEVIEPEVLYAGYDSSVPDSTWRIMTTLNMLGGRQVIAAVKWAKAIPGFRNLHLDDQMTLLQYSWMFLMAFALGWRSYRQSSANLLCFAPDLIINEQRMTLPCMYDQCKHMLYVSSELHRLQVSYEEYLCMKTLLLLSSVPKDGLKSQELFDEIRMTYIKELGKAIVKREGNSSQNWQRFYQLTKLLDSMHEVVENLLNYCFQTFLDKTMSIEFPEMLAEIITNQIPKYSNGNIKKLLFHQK
3',5'-cyclic-AMP phosphodiesterase 4B (Homo sapiens), sequence (Q07343 whole entry, looked up): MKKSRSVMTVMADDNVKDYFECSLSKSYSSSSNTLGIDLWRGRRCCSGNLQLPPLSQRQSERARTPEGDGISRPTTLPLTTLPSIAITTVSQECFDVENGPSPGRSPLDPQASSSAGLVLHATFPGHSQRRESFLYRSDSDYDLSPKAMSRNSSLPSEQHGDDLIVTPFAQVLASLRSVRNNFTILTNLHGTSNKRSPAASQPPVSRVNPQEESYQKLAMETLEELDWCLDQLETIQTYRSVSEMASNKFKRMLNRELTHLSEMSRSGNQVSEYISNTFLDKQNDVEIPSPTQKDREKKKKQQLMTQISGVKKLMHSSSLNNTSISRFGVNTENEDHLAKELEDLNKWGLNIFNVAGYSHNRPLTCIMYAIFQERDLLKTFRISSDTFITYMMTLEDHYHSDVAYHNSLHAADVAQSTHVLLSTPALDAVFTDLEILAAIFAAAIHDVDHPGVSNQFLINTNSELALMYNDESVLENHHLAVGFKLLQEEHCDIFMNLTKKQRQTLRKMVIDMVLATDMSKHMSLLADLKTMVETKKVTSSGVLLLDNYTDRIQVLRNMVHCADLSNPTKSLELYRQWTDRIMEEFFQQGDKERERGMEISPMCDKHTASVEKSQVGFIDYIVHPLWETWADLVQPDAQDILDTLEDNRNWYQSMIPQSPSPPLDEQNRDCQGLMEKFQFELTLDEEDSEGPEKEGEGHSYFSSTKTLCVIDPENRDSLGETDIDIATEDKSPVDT
Cytochrome P450 1A2 (Homo sapiens), sequence (P05177 whole entry, looked up): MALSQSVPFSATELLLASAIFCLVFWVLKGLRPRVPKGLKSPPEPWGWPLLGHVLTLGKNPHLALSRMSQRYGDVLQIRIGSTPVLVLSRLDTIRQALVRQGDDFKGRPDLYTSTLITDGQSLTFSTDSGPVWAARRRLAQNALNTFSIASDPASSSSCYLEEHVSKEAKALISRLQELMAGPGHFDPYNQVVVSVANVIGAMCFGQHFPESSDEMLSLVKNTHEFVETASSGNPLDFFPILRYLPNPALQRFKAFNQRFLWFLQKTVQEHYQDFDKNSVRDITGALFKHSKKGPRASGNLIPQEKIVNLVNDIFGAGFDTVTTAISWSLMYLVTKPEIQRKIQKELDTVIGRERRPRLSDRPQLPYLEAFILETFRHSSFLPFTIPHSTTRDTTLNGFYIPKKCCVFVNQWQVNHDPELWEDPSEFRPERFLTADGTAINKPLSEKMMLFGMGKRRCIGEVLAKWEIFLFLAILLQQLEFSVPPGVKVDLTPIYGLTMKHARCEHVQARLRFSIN
Cytochrome P450 2C19 (Homo sapiens), sequence (P33261 whole entry, looked up): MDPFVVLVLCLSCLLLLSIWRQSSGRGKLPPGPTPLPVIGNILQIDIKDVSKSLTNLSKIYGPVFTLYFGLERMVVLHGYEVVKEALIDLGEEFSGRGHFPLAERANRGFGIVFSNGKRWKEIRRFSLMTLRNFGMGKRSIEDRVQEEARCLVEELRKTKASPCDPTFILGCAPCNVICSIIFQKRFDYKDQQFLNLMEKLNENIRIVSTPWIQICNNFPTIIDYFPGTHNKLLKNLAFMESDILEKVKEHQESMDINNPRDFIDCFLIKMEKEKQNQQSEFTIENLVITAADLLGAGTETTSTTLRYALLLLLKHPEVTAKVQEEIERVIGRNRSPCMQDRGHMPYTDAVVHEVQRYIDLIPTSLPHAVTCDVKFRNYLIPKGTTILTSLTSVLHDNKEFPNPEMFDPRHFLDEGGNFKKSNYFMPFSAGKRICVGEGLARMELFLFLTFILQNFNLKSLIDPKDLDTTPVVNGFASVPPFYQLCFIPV
Lysosomal acid glucosylceramidase (Homo sapiens), sequence (P04062 whole entry, looked up): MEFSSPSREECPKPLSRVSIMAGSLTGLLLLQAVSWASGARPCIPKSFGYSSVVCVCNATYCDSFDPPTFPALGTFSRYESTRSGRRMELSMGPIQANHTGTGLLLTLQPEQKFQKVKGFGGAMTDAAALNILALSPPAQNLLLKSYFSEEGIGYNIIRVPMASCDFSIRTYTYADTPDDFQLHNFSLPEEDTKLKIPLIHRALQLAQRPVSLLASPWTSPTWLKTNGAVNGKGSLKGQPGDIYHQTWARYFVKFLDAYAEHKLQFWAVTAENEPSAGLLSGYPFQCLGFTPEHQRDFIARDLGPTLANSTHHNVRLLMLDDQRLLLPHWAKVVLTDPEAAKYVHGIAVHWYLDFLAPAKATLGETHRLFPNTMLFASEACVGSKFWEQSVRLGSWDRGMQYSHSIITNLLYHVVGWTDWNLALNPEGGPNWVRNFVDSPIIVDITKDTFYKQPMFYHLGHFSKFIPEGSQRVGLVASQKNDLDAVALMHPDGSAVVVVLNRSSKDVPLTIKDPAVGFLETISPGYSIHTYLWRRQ

CC(C)NC[C@@H](O)c1ccc(O)c2ncccc12
inactive: Potency [1] > 11.4 µM | activity change, negative = inhibition [2] -5.62% | activity change, negative = inhibition [3] -12.1% [at 2.29 µM] | activity change, negative = inhibition [4] 14% | Potency [5] > 46 µM | Potency [6] > 9.22 µM | Potency [7] | Potency [8] | Potency [9]
